PubChem BioAssay AID1159580 (chemical genetic matrix, 2015)
The whole screen tested about 5,500 compounds, of which about 2,000 (36%) were called active. Roughly 18% stayed inconclusive and do not appear here. The list shows a part of the results. Values without a mark were called inactive. Cut-off read from the data, not from the text of the source: active = normalized growth mostly below about 0.91 (no sharp cut-off); inconclusive = no clear call, values can overlap the other calls; inactive = mostly above about 0.92.

Assay: chemical genetic growth profiling, strain panel (AID 1159580);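 note: tested at 20 µM; growth read once vehicle control cultures reached saturation at 30 °C; 1 = growth at the plate median or of vehicle wells; lower values mean less growth of the strain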
Details: S. cerevisiae deletion strains, growth OD
[1] = locus YAR019C, strain CDC15, hits give low values
[2] = locus YBL105C, strain PKC1, hits give low values
[3] = locus YBR135W, strain CKS1, hits give low values
[4] = locus YBR136W, strain MEC1, hits give low values
[5] = locus YBR160W, strain CDC28, hits give low values
[6] = locus YDL017W, strain CDC7, hits give low values
[7] = locus YDL028C, strain MPS1, hits give low values
[8] = locus YDL101C, strain DUN1, hits give low values
[9] = locus YDL214C, strain PRR2, hits give low values
[10] = locus YDR052C, strain DBF4, hits give low values
[11] = locus YDR054C, strain cdc34, hits give low values
[12] = locus YDR226W, strain ADK1, hits give low values
[13] = locus YDR477W, strain SNF1, hits give low values
[14] = locus YER123W, strain YCK3, hits give low values
[15] = locus YER133W, strain GLC7, hits give low values
[16] = locus YFL009W, strain cdc4, hits give low values
[17] = locus YFL029C, strain CAK1, hits give low values
[18] = locus YFR003C, strain YPI1, hits give low values
[19] = locus YFR019W, strain FAB1, hits give low values
[20] = locus YFR028C, strain CDC14, hits give low values
[21] = locus YGR040W, strain KSS1, hits give low values
[22] = locus YGR052W, strain FMP48, hits give low values
[23] = locus YGR092W, strain DBF2, hits give low values
[24] = locus YHR030C, strain SLT2, hits give low values
[25] = locus YHR079C, strain IRE1, hits give low values
[26] = locus YHR082C, strain KSP1, hits give low values
[27] = locus YHR205W, strain SCH9, hits give low values
[28] = locus YIL147C, strain SLN1, hits give low values
[29] = locus YJL095W, strain BCK1, hits give low values
[30] = locus YJL128C, strain PBS2, hits give low values
[31] = locus YJL157C, strain FAR1, hits give low values
[32] = locus YJR066W, strain TOR1 (second series), hits give low values
[33] = locus YJR066W, strain TOR1, hits give low values
[34] = locus YKL048C, strain ELM1, hits give low values
[35] = locus YKL067W, strain YNK1, hits give low values
[36] = locus YKL101W, strain HSL1, hits give low values
[37] = locus YKL193C, strain SDS22, hits give low values
[38] = locus YKL203C, strain TOR2, hits give low values
[39] = locus YLR113W, strain HOG1, hits give low values
[40] = locus YLR133W, strain CKI1, hits give low values
[41] = locus YLR403W, strain SFP1, hits give low values
[42] = locus YML070W, strain DAK1, hits give low values
[43] = locus YMR001C, strain CDC5, hits give low values
[44] = locus YMR205C, strain PFK2 (second series), hits give low values
[45] = locus YMR277W, strain FCP1, hits give low values
[46] = locus YNL006W, strain LST8, hits give low values
[47] = locus YNL020C, strain ARK1, hits give low values
[48] = locus YNL161W, strain CBK1, hits give low values
[49] = locus YNL183C, strain NPR1, hits give low values
[50] = locus YNL207W, strain RIO2, hits give low values
[51] = locus YNL222W, strain SSU72, hits give low values
[52] = locus YNL307C, strain MCK1 (second series), hits give low values
[53] = locus YOL078W, strain AVO1, hits give low values
[54] = locus YOL136C, strain PFK27, hits give low values
[55] = locus YOR061W, strain CKA2, hits give low values
[56] = locus YOR119C, strain RIO1, hits give low values
[57] = locus YOR231W, strain MKK1, hits give low values
[58] = locus YOR329C, strain SCD5, hits give low values
[59] = locus YPL031C, strain PHO85, hits give low values
[60] = locus YPL153C, strain RAD53, hits give low values
[61] = locus YPL204W, strain HRR25, hits give low values
[62] = locus YPL209C, strain IPL1, hits give low values
[63] = locus YPL256C, strain CLN2, hits give low values
[64] = locus YPR025C, strain CCL1, hits give low values
[65] = strain NNK1, hits give low values
[66] = strain TSCII, hits give low values

CC(C)(C)c1ccc(N/N=C(\C#N)C(N)=O)cc1
normalized growth [1]: 0.111 (active) | normalized growth [2]: 0.0972 (active) | normalized growth [3]: 0.109 (active) | normalized growth [4]: 0.109 (active) | normalized growth [5]: 0.114 (active) | normalized growth [6]: 0.0979 (active) | normalized growth [7]: 0.117 (active) | normalized growth [8]: 0.115 (active) | normalized growth (locus YDL108W, strain KIN28, hits give low values): 0.11 (active) | normalized growth (locus YDL132W, strain cdc53, hits give low values): 0.142 (active) | normalized growth [9]: 0.114 (active) | normalized growth [10]: 0.146 (active) | normalized growth [11]: 0.107 (active) | normalized growth [12]: 0.117 (active) | normalized growth [13]: 0.103 (active) | normalized growth [14]: 0.104 (active) | normalized growth [15]: 0.133 (active) | normalized growth [16]: 0.105 (active) | normalized growth [17]: 0.11 (active) | normalized growth [18]: 0.0948 (active) | normalized growth [19]: 0.103 (active) | normalized growth [20]: 0.108 (active) | normalized growth [21]: 0.108 (active) | normalized growth [22]: 0.145 (active) | normalized growth [23]: 0.101 (active) | normalized growth [24]: 0.189 (active) | normalized growth [25]: 0.214 (active) | normalized growth [26]: 0.225 (active) | normalized growth [27]: 0.000939 (active) | normalized growth [28]: 0.107 (active) | normalized growth [29]: 0.166 (active) | normalized growth [30]: 0.0973 (active) | normalized growth [31]: 0.112 (active) | normalized growth (locus YJR016C, strain ILV3, hits give low values): 0.101 (active) | normalized growth [32]: 0.0973 (active) | normalized growth [33]: 0.207 (active) | normalized growth [34]: 0.134 (active) | normalized growth [35]: 0.118 (active) | normalized growth [36]: 0.103 (active) | normalized growth [37]: 0.109 (active) | normalized growth [38]: 0.112 (active) | normalized growth [39]: 0.212 (active) | normalized growth [40]: 0.0995 (active) | normalized growth [41]: 0.00739 (active) | normalized growth [42]: 0.116 (active) | normalized growth [43]: 0.112 (active) | normalized growth [44]: 0.0978 (active) | normalized growth [45]: 0.105 (active) | normalized growth [46]: 0.0902 (active) | normalized growth [47]: 0.0965 (active) | normalized growth [48]: 0.112 (active) | normalized growth [49]: 0.135 (active) | normalized growth [50]: 0.102 (active) | normalized growth [51]: 0.107 (active) | normalized growth [52]: 0.109 (active) | normalized growth [53]: 0.108 (active) | normalized growth [54]: 0.122 (active) | normalized growth [55]: 0.092 (active) | normalized growth [56]: 0.119 (active) | normalized growth [57]: 0.249 (active) | normalized growth [58]: 0.101 (active) | normalized growth [59]: 0.103 (active) | normalized growth [60]: 0.0998 (active) | normalized growth [61]: 0.108 (active) | normalized growth [62]: 0.0972 (active) | normalized growth [63]: 0.243 (active) | normalized growth [64]: 0.112 (active) | normalized growth (locus YPR106W, strain ISR1, hits give low values): 0.107 (active) | normalized growth (locus YPR111W, strain DBF20, hits give low values): 0.131 (active) | normalized growth [65]: 0.105 (active) | normalized growth [66]: 0.106 (active)

CCOC(=O)CNc1ccc(F)cc1
normalized growth (locus YAL013W, strain DEP1, hits give low values): 0.995 | normalized growth (locus YBR229C, strain ROT2, hits give low values): 0.989 | normalized growth [8]: 1.02 | normalized growth (locus YDL134C, strain PPH21, hits give low values): 0.977 | normalized growth (locus YDR150W, strain NUM1, hits give low values): 1.02 | normalized growth (locus YEL061C, strain CIN8, hits give low values): 1.01 | normalized growth (locus YGR078C, strain PAC10, hits give low values): 0.991 | normalized growth [24]: 0.989 | normalized growth (locus YHR087W, strain rtc3, hits give low values): 1.01 | normalized growth (locus YJL187C, strain SWE1, hits give low values): 1 | normalized growth (locus YJR043C, strain POL32, hits give low values): 0.988 | normalized growth (locus YJR075W, strain HOC1, hits give low values): 0.99 | normalized growth (locus YLR039C, strain RIC1, hits give low values): 0.953 | normalized growth (locus YLR058C, strain SHM2 (second series), hits give low values): 0.983 | normalized growth (locus YLR085C, strain ARP6, hits give low values): 0.986 | normalized growth (locus YLR262C, strain YPT6, hits give low values): 0.975 | normalized growth (locus YML094W, strain GIM5, hits give low values): 1.04 | normalized growth (locus YMR219W, strain ESC1, hits give low values): 0.997 | normalized growth (locus YMR263W, strain SAP30, hits give low values): 0.983 | normalized growth (locus YNL128W, strain TEP1, hits give low values): 0.98 | normalized growth (locus YNL153C, strain GIM3, hits give low values): 1.01 | normalized growth (locus YNL298W, strain CLA4 (second series), hits give low values): 0.974 | normalized growth (locus YNL322C, strain KRE1, hits give low values): 0.999 | normalized growth (locus YNR030W, strain Alg12, hits give low values): 1.03 | normalized growth (locus YPL055C, strain LGE1, hits give low values): 1.02 | normalized growth (locus YPL241C, strain CIN2, hits give low values): 0.977 | normalized growth (locus YPR135W, strain CTF4, hits give low values): 0.965

CC(=O)/C(C#N)=N\Nc1ccc(F)cc1
normalized growth [1]: 0.429 (active) | normalized growth [2]: 0.519 (active) | normalized growth [3]: 0.782 (active) | normalized growth [4]: 0.583 (active) | normalized growth [5]: 0.723 (active) | normalized growth [6]: 0.584 (active) | normalized growth [7]: 0.728 (active) | normalized growth [8]: 0.201 (active) | normalized growth [9]: 0.118 (active) | normalized growth [10]: 0.957 | normalized growth [11]: 0.525 (active) | normalized growth [12]: 0.978 | normalized growth [13]: 0.127 (active) | normalized growth [14]: 0.115 (active) | normalized growth [15]: 0.17 (active) | normalized growth [16]: 0.631 (active) | normalized growth [17]: 0.468 (active) | normalized growth [18]: 0.633 (active) | normalized growth [19]: 0.115 (active) | normalized growth [20]: 0.699 (active) | normalized growth [21]: 0.137 (active) | normalized growth [22]: 0.185 (active) | normalized growth [23]: 0.102 (active) | normalized growth [24]: 0.108 (active) | normalized growth [25]: 0.138 (active) | normalized growth [26]: 0.171 (active) | normalized growth [27]: 0.102 (active) | normalized growth [28]: 0.585 (active) | normalized growth [29]: 0.12 (active) | normalized growth [30]: 0.316 (active) | normalized growth [31]: 0.102 (active) | normalized growth [32]: 0.107 (active) | normalized growth [33]: 0.137 (active) | normalized growth [34]: 0.14 (active) | normalized growth [35]: 0.117 (active) | normalized growth [36]: 0.118 (active) | normalized growth [37]: 0.455 (active) | normalized growth [38]: 0.126 (active) | normalized growth [39]: 0.178 (active) | normalized growth [40]: 0.118 (active) | normalized growth [41]: 0.0142 (active) | normalized growth [42]: 0.123 (active) | normalized growth [43]: 0.458 (active) | normalized growth [44]: 0.132 (active) | normalized growth [45]: 0.349 (active) | normalized growth [46]: 0.57 (active) | normalized growth [47]: 0.123 (active) | normalized growth [48]: 0.409 (active) | normalized growth [49]: 0.147 (active) | normalized growth [50]: 0.632 (active) | normalized growth [51]: 0.487 (active) | normalized growth [52]: 0.126 (active) | normalized growth [53]: 0.568 (active) | normalized growth [54]: 0.114 (active) | normalized growth [55]: 0.127 (active) | normalized growth [56]: 0.131 (active) | normalized growth [57]: 0.136 (active) | normalized growth [58]: 0.488 (active) | normalized growth [59]: 0.124 (active) | normalized growth [60]: 0.132 (active) | normalized growth [61]: 0.124 (active) | normalized growth [62]: 0.587 (active) | normalized growth [63]: 0.181 (active) | normalized growth [64]: 0.631 (active) | normalized growth [65]: 0.344 (active) | normalized growth [66]: 0.512 (active)
